Design in all cases: scale not given: direction of the effect not stated beside the values
Test [1] concerns the target Protein translocase subunit SecA (Escherichia coli (strain K12)) (UniProt P10408). As to the kind of experiment: Assay to Identify E. coli SecA ATPase Inhibitors. The following applies: 30 µM. The format is functional.
The target in test [2] is T1, Ubiquitin-activating enzyme e1, putative (Leishmania donovani (strain BPK282A1)) (UniProt E9BSI1).
T1 sequence (whole entry): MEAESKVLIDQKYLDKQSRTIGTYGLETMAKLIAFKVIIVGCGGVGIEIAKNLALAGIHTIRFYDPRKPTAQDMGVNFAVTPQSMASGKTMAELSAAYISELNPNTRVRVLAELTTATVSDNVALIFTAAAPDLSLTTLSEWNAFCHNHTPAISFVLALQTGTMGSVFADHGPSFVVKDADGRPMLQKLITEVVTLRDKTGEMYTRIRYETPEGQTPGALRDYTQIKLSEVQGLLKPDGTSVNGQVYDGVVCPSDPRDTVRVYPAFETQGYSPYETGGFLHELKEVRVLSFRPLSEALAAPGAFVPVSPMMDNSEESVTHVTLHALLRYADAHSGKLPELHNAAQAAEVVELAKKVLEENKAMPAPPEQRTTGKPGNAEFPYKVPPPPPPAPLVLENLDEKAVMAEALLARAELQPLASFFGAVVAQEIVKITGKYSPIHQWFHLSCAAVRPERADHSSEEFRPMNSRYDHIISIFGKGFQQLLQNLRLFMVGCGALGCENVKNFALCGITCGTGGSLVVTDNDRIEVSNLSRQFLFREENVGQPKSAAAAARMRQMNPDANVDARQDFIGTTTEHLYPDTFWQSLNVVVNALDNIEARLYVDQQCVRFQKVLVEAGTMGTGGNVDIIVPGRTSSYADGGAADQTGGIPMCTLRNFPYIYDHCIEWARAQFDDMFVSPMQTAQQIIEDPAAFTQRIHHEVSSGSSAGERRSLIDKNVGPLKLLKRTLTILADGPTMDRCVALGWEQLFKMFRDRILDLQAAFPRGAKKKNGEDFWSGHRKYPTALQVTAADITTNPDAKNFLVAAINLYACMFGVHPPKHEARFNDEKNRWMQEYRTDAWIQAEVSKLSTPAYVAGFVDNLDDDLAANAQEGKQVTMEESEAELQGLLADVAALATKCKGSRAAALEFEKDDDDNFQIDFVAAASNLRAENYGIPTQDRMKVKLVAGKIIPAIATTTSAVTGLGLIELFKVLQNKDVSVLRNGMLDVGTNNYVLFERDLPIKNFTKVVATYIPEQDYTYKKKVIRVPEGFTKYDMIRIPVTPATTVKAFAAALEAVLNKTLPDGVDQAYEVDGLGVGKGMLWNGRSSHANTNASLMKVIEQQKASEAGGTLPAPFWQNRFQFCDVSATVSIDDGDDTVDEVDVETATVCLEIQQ
The experiment in a line: Leishmania donovani Ubiquitin Activating Enzyme (LdE1). The following applies: 30 µM. The class given is functional.

Test [3] addresses AMP-activated protein kinase, AMPK (Homo sapiens) (UniProt P54646+O43741+P54619+Q9UGJ0+Q9Y478+Q13131+Q9UGI9). The experiment in a line: AMP-dependent Kinase enzyme assay. An in vitro enzyme assay that detects ADP turnover that is directly proportional to AMPK activity. This uses naive AMPK that is activated during the assay with MK-8722. The class given is functional. The following applies: 30 µM.

The target in test [4] is Sialic acid-binding Ig-like lectin 9 (Homo sapiens) (UniProt Q9Y336). As to the kind of experiment: Hs-Siglec9 ALPHAscreen SOP 20170721. The following applies: 10 µM. (Alpha assays give light when donor and acceptor beads are brought close together.)
Sialic acid-binding Ig-like lectin 9 (Homo sapiens), sequence (Q9Y336 whole entry): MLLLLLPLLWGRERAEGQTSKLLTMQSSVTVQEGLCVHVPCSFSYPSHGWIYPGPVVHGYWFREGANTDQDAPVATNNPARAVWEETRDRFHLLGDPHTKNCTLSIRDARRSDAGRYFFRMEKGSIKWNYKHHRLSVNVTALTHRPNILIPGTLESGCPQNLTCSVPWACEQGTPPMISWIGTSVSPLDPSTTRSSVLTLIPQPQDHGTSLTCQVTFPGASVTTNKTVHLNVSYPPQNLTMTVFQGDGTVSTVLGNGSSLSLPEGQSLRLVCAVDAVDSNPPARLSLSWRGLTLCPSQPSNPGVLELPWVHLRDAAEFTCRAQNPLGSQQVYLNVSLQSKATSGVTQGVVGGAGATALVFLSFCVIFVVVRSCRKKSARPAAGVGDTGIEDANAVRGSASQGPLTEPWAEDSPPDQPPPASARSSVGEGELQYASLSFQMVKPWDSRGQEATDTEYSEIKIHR
Test [5] relates to Trypanosoma cruzi. As to the kind of experiment: Trypanosoma cruzi phosphomannomutase and mannose-1-phosphate guanylyltransferase assay. The class given is functional. The settings on record: 10 µM.
Test [6] has as its target T2, Arginase-2, mitochondrial (Homo sapiens) (UniProt P78540).
T2 sequence (whole entry): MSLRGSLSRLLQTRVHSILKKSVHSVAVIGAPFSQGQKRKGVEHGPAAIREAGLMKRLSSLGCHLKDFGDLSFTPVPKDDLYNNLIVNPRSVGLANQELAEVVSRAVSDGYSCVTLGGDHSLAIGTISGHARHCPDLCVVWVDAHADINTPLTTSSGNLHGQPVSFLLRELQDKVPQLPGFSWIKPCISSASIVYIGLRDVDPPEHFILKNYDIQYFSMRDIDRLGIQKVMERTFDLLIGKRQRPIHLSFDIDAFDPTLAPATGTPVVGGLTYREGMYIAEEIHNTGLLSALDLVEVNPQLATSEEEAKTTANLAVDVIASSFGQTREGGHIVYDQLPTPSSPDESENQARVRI
As to the kind of experiment: in vitro enzyme assay to detect the production of urea directly proportional to the activity of Arginase II. Further: in the data most compounds retested in dose-response had high values. The class given is functional. The following applies: 33.3 µM.

For test [7], the target named is T3, Proteasome subunit beta (Trypanosoma cruzi) (UniProt O96673).
T3 sequence (whole entry): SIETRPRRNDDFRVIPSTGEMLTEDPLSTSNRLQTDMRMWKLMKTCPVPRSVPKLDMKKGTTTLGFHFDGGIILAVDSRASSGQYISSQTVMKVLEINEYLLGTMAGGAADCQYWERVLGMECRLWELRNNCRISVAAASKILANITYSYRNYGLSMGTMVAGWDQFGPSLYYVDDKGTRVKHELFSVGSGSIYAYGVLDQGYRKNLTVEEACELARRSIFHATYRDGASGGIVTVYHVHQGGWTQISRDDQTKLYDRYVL
The experiment in a line: Trypanosoma cruzi proteasome chymotrypsin-like activity (TcProtChymo) assay. Further: in the data most compounds retested in dose-response had high values. The format is functional. The following applies: 9.37 µM.

The species entered for test [8] is Homo sapiens. The experiment in a line: To identify inhibition of the IFN signalling (Jak-Stat) pathway via expression of an eGFP reporter gene under the control of an IFN-stimulated response element (ISRE) containing MxA promoter. The format is functional. The settings on record: 30 µM. (In general: A reporter such as luciferase makes a cellular process visible.)

Test [9] concerns the target T4, Tyrosyl-tRNA synthetase, putative (Trypanosoma cruzi (strain CL Brener)) (UniProt Q4DSP6).
T4 sequence (whole entry): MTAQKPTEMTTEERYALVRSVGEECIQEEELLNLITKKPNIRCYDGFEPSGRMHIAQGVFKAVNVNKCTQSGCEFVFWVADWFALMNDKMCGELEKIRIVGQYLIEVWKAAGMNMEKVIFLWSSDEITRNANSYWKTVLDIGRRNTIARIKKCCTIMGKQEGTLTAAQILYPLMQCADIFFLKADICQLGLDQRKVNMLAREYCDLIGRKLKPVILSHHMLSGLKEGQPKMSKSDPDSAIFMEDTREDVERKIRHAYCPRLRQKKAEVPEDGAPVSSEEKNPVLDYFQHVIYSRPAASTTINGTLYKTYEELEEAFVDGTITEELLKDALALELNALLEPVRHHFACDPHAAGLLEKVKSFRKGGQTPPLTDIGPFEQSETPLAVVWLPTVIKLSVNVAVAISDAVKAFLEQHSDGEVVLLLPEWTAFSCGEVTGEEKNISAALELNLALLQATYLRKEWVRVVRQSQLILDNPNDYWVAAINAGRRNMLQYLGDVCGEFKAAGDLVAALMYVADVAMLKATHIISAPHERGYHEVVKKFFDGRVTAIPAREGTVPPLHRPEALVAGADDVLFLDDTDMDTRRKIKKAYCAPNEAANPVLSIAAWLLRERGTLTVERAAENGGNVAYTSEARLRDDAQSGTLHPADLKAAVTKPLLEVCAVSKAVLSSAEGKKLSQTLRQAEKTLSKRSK
As to the kind of experiment: Trypanosoma cruzi tyrosyl tRNA synthetase (TcYRS) _High Tyrosine SOP. Further: in the data most compounds retested in dose-response had high values. The class given is functional. The settings on record: 30 µM.

Test [10] addresses T4, Tyrosyl-tRNA synthetase, putative (Trypanosoma cruzi (strain CL Brener)). The experiment in a line: Trypanosoma cruzi tyrosyl tRNA synthetase (TcYRS) SOP. The settings on record: 30 µM. The format is functional.
Test [11] concerns the target Chromo domain-containing protein 1 (Saccharomyces cerevisiae (strain ATCC 204508 / S288c) (Baker's yeast)) (UniProt P32657). The experiment in a line: ScCHD-1 Enzyme Inhibition Assay. Further: in the data most compounds retested in dose-response had high values. The class given is functional. The settings on record: 30 µM.

For some assays here: Measured potencies and affinities stand elsewhere.

Protein translocase subunit SecA (Escherichia coli (strain K12)), sequence (P10408 whole entry): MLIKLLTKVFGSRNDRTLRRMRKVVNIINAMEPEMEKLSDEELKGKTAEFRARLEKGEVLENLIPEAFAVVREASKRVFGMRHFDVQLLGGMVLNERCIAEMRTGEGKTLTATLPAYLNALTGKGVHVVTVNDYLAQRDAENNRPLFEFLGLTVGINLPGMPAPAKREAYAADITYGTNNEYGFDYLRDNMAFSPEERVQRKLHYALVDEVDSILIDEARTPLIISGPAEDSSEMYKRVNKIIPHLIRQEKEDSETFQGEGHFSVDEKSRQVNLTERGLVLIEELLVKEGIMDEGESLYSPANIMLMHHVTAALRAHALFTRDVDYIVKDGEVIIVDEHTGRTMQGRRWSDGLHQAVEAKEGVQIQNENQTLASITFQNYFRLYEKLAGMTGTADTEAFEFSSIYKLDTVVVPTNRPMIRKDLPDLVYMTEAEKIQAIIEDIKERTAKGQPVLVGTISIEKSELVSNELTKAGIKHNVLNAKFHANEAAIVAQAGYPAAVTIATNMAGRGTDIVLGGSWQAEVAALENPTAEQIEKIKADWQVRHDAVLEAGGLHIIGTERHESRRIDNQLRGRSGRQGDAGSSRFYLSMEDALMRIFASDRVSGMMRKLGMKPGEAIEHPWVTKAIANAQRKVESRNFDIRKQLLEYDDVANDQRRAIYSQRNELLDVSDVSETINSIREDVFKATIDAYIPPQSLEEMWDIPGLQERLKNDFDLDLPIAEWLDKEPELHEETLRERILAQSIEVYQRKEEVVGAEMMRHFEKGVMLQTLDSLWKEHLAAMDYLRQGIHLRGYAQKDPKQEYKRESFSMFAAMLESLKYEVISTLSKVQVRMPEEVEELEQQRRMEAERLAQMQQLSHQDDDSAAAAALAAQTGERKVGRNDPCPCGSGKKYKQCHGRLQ
Chromo domain-containing protein 1 (Saccharomyces cerevisiae (strain ATCC 204508 / S288c) (Baker's yeast)), sequence (P32657 whole entry, the tested form may be a part): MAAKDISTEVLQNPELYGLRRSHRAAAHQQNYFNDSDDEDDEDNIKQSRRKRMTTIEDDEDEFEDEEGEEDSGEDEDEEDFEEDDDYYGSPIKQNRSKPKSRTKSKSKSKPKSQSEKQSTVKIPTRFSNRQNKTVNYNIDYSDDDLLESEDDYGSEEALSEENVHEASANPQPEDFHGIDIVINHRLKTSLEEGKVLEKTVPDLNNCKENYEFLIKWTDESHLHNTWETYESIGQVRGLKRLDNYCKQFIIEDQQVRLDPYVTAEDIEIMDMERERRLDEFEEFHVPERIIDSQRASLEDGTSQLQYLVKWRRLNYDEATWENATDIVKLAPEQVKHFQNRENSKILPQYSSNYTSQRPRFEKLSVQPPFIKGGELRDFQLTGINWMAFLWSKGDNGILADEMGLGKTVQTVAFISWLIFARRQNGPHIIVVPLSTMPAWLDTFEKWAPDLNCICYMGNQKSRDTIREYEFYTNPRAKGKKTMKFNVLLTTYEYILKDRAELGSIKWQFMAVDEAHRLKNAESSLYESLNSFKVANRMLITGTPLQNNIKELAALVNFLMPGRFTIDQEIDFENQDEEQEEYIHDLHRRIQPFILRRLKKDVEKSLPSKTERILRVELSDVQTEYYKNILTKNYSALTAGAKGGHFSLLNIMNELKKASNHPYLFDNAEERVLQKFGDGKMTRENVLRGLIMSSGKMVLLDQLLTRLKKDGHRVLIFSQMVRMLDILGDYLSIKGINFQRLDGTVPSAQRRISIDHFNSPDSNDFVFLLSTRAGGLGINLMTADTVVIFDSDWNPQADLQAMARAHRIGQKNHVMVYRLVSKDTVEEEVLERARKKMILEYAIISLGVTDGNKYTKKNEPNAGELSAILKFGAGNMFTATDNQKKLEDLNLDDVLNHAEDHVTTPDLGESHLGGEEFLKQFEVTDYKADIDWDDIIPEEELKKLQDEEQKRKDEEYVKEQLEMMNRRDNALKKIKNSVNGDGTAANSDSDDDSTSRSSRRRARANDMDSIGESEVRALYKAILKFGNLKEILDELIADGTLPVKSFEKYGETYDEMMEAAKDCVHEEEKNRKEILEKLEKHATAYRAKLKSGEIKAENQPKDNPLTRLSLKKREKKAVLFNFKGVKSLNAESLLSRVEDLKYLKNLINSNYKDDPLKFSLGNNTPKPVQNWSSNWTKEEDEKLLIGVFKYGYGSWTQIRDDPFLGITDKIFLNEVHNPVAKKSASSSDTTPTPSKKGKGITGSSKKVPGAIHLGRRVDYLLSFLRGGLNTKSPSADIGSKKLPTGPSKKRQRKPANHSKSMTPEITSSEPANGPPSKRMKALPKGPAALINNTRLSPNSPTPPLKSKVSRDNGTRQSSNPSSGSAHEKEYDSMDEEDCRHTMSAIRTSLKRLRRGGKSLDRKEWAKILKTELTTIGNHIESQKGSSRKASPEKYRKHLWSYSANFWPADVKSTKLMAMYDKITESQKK

As to `Cc1cccc(C(=O)N(C)Cc2cc(Br)cs2)n1`, the Percent Effect in test [1] was -6.38%; in [2], 5.26%; in test [3] it was 7.43%; in test [4], 4.27%; in test [5], 4.77%; in test [6], 0%. Moreover, the Percent Effect in [7] was 12.8%; in test [8] it was -26.6%; in test [9], 4.25%; in [10], 7.79%; in [11] it was 0.914%.
With `CN(C)C(=O)c1ccc2c(c1)N(C)C(CC(=O)NCCC(C)(C)C)CO2` (stereo not given), the Percent Effect in [1] was -3.89%; in test [2], 9.72%; in test [3], 3.96%; in [4], 13.4%; in test [5], 5.73%; in test [6], 22.1%. The Percent Effect is 14.4% in test [7]; 2.35% in test [8]; 3.16% in test [9]; 10.3% in test [10]; -5.3% in test [11].
As to `O=C(CCC(=O)N1CCCC1c1cccs1)N1CCc2sccc2C1` (stereo not given), the Percent Effect in test [1] was 1.64%; in test [2] it was -8.11%; in test [3], -5.22%; in [4], 4.27%; in [5] it was 5%; in [6] it was -1.6%. Besides, the Percent Effect in test [7] is 3.42%; in [8] it was 19.6%; in [9], 3.45%; in test [10], 3.7%; in [11] it was -5.21%.
In the case of `CCC(=O)N1CCC(c2nnc(Cn3cncn3)n2C2CC2)CC1`, the Percent Effect in test [1] was -0.998%; in [2], 15.3%; in test [3], -1.98%; in test [4] it was 12.9%; in test [5], 5.34%; in test [6], 16.3%. For the same molecule, the Percent Effect was 17.7% in test [7]; 0.244% in test [8]; -1.05% in [9]; 15.4% in test [10]; -3.53% in [11].
With `COCc1nc(C(=O)N2CCCC2c2c(C)nn(C)c2C)cs1` (stereo not given), the Percent Effect in test [1] is -0.948%; in test [2], -3.8%; in [3], 3.43%; in test [4], 1.97%; in [5] it was -1.33%; in test [6], 0.645%. The Percent Effect in [7] is -0.172%; in test [8], 12%; in test [9], 3.12%; in test [10] it was 5.06%; in [11] it was 2.98%.
Consider `COc1cc(C)nc(N2CCN(C(=O)CCc3cscn3)CC2)n1`, for which the Percent Effect is 1.16% in test [1]; 2.7% in test [2]; -1.3% in test [3]; 0.273% in test [4]; -6.95% in test [5]; 1.91% in test [6]. In addition, the Percent Effect was 11.4% in [7]; 0.884% in test [8]; 5.82% in [9]; 9.76% in [10]; -3.75% in test [11].
On to `O=C(c1ccc(F)cc1)N1CCN2C[C@H](OCc3ccccn3)C[C@H]2C1`, for which the Percent Effect in test [1] was -5.08%; in test [2] it was 8.11%; in test [3], 5.44%; in test [4] it was -1.47%; in test [5] it was -2.83%; in test [6] it was 1.59%. Also, the Percent Effect in test [7] is 20.7%; in test [8], -8.06%; in [9] it was 7.57%; in test [10] it was 12.8%; in test [11] it was 1.66%.
On to `COc1ccc(C2=C(C)C(N3CCc4ccccc43)=NS2(=O)=O)cc1`, for which the Percent Effect was -1.62% in test [1]; 20.8% in test [2]; -4.65% in [3]; -5.53% in test [4]; 1.08% in test [5]; 3.23% in test [6]. The Percent Effect in [7] is 12.7%; in test [8], 9.51%; in [9] it was -1.06%; in test [10] it was 8.97%; in [11], -11.2%.
For `CN(C)C(=O)CS(=O)(=O)Cc1cc(Cl)c2c(c1)OCO2`, the Percent Effect in test [1] is -3.08%; in test [2] it was 18.4%; in test [3] it was -1.27%; in [4], 2.86%; in test [5] it was -0.654%; in [6] it was 3.96%. In addition, the Percent Effect in test [7] was 5.16%; in test [8], -13.9%; in test [9] it was 6.4%; in test [10], 23.5%; in test [11] it was -7.39%.
As for `CCc1ccccc1C(=O)N1CCN(S(C)(=O)=O)[C@@H](C)C1`, the Percent Effect in [1] turned out to be 2.08%; in [2], 2.74%; in test [3], 0.603%; in [4], 7.54%; in test [5], 5.09%; in test [6], 3.18%. Further, the Percent Effect in [7] is 8.34%; in test [8] it was -4.78%; in [9], 1.07%; in [10] it was 0%; in test [11], -1.37%.

For the origin of these results see ChEMBL document CHEMBL3988442, “University of Dundee, Small-Polar-MMV Screening Library” (2021).
